The term inhibition denotes the change of the read-out against control, counted positive when it falls.

Consider 20 compounds from PubChem BioAssay.

Unmarked numbers belong to inactive results. For some of these results: Potency and affinity values are given separately. Active and inactive are the calls of the source. Unless noted, no rule for the calls is given here.

A short description of test [1]: antimalarial activity against Dd2 strain (AID 2302;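 active = growth inhibition above 50% at the single 2 µM test dose, taken to imply half-maximal potency below 2 µM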;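 also: 0% = DMSO untreated growth and 100% = chloroquine plus artemisinin killed control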). Particulars: P. falciparum Dd2 in RBCs, LDH growth readout, 72 h; at 2 µM; stronger effect = higher value.
The nature of test [2]: HepG2 cytotoxicity, primary screen, cytotoxicity control for P. falciparum antimalarial project, cell-based, ATP luminescence (AID 2303;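 active = inhibition above 50%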;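 also: 0% = DMSO wells and 100% = digitonin-killed cells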). Particulars: HepG2 viability, 24-48 h, at 10 µM, stronger effect = higher value.
For test [3], the target named is L-lactate dehydrogenase (Plasmodium falciparum (isolate CDC / Honduras)) (UniProt Q27743). Briefly: PfLDH activity inhibition – cell lysate, 3D7 strain, counter-screen for P. falciparum growth inhibition project (AID 2304).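 Also: 0% = vehicle and 100% = reference inhibitor.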 As to conditions: P. falciparum 3D7 crude extract, LDH APAD/NBT absorbance; at 2 µM; stronger effect = higher value. (In general: Counterscreens check selectivity or assay interference.)
L-lactate dehydrogenase (Plasmodium falciparum (isolate CDC / Honduras)), sequence (Q27743 whole entry, looked up): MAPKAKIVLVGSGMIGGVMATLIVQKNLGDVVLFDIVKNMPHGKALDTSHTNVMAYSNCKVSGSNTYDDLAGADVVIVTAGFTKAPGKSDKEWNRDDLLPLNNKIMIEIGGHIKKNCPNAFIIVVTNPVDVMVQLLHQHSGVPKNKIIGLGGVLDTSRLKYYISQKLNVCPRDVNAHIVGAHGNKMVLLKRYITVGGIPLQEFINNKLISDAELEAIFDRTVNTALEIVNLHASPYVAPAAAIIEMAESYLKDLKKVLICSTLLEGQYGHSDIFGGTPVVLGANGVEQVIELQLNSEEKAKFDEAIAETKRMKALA

Test [4] can be described thus: inhibition of 3D7 malaria parasite growth – strain 3D7 (AID 2306).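 Also: 0% = DMSO wells and 100% = chloroquine plus artemisinin control wells.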 Particulars: P. falciparum 3D7 erythrocytic growth, LDH absorbance, 72 h; at 2 µM; stronger effect = higher value.
Test [5] addresses Calcium-dependent protein kinase 1 (Plasmodium falciparum (isolate 3D7)) (UniProt P62344). In words: PfCDPK1 kinase inhibitors, biochemical, TCAMS library (AID 1159585; cut-off not given, nearly all actives have IC50 up to about 0.98 µM;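 also: inhibitors leave more ATP so luminescence rises with inhibition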). As to conditions: recombinant PfCDPK1, Kinase-Glo ATP depletion luminescence. Background: Kinase-Glo measures the ATP left after a reaction by luminescence.
The target of test [6] is Plasmodium falciparum protein kinase 6 (PK6, PF3D7_1337100) (UniProt Q8IDW1). In words: PfPK6 kinase inhibitors, biochemical, TCAMS library (AID 1159586). Particulars: recombinant PfPK6, Kinase-Glo ATP depletion luminescence.
Plasmodium falciparum protein kinase 6 (PK6, PF3D7_1337100), sequence (Q8IDW1 1-305): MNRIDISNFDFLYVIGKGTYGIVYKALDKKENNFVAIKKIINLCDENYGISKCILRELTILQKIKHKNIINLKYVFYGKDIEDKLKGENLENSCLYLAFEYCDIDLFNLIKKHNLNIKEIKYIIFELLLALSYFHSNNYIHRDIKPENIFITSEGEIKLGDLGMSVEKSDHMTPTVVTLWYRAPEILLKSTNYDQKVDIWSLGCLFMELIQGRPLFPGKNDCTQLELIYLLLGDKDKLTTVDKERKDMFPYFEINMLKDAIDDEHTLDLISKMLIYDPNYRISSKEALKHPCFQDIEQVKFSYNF
The target of test [7] is Protein kinase 7 (PK7), Plasmodium falciparum 3D7 (PF3D7_0213400) (UniProt Q7YTF7). Briefly: inhibition of Plasmodium PK7 catalytic activity – biochemical, TCAMS antimalarial set, Kinase-Glo luminescence (AID 1159587). As to conditions: recombinant PfPK7, Kinase-Glo ATP depletion luminescence.
Protein kinase 7 (PK7), Plasmodium falciparum 3D7 (PF3D7_0213400), sequence (Q7YTF7 1-343): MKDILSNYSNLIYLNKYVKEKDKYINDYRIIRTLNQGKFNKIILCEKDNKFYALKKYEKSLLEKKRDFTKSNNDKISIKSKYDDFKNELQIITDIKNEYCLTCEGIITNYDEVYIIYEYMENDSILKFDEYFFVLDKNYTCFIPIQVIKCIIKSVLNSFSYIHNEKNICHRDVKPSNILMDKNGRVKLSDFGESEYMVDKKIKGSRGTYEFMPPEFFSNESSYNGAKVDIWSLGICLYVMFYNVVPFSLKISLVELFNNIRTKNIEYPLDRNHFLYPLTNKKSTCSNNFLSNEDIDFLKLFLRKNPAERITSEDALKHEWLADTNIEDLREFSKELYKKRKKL
The target in test [8] is Calcium-dependent protein kinase 4 (Plasmodium falciparum (isolate 3D7)) (UniProt Q8IBS5). In words: PfCDPK4 kinase inhibitors, biochemical, TCAMS library (AID 1159588; cut-off not given, nearly all actives have IC50 up to about 0.91 µM). Particulars: recombinant PfCDPK4, Kinase-Glo ATP depletion luminescence.
Calcium-dependent protein kinase 4 (Plasmodium falciparum (isolate 3D7)), sequence (Q8IBS5 whole entry, looked up): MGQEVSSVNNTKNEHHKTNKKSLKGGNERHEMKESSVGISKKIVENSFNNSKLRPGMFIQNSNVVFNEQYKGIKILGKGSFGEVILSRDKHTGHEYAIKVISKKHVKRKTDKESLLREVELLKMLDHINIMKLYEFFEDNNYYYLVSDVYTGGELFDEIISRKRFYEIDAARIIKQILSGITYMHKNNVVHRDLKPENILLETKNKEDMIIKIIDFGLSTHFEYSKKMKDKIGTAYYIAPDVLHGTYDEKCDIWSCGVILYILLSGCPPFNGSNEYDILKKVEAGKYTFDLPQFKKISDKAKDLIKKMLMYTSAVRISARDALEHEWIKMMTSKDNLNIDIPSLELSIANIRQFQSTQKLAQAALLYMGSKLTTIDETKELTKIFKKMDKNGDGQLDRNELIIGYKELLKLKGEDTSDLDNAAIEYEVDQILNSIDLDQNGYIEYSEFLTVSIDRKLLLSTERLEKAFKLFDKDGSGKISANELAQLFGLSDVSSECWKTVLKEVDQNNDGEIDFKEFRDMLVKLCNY

Calcium-dependent protein kinase 1 (Plasmodium falciparum (isolate 3D7)), sequence (P62344 whole entry, looked up): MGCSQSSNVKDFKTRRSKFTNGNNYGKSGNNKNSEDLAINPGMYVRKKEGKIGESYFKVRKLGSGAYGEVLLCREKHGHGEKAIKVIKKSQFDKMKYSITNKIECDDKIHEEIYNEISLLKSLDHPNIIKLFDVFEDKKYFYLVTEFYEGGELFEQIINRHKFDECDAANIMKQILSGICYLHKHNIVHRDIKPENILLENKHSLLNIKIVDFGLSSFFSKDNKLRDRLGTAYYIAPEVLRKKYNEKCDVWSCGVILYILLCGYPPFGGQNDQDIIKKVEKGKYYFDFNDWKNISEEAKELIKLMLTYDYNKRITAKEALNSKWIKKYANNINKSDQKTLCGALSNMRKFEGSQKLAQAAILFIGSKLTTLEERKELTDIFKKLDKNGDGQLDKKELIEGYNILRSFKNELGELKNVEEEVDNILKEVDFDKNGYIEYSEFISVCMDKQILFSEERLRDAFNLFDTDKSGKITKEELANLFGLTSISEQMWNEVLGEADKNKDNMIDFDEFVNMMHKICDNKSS

With `Cc1cccc2[nH]c(-c3cccc(-c4ccc(C(=O)N5CCCCC5C(C)O)cc4)c3)nc12` (stereo not given), the growth inhibition is 91% (active) in test [1] and 100% (active) in test [4]. Further, the values for the inhibition in test [2] and in test [3] were 26% and -2%, respectively. Also, the result in test [5], in test [6], in test [7] and in test [8] was inactive.

With `COc1cc2nc(NC3CCN(Cc4ccccc4)CC3)nc(N)c2cc1OC`, the growth inhibition was 30% in test [1] and 101% (active) in test [4]. For the same compound, the inhibition in test [2] was 27%; in test [3], -2%. For the same compound, the result in test [5], in test [6], in test [7] and in test [8] was inactive.

Take `N/C(=N/C(=NCCCCCCN=C(/N=C(/N)Nc1ccc(Cl)cc1)N1CCCCC1)N1CCCCC1)Nc1ccc(Cl)cc1`: the growth inhibition in test [1] was 98% (active); in test [4], 100% (active). The inhibition in test [2] is -7%; in test [3] it was 0%. Moreover, the result in test [5], in test [6], in test [7] and in test [8] was inactive.

For the compound `CN(C)CCOc1cc(NC(=O)Nc2ccc(Oc3ccccc3)cc2)ccc1I`, the results for the growth inhibition in test [1] and in test [4] were 4% and 89% (active), respectively. For the same compound, the inhibition in test [2] was 13%; in test [3] it was 4%. Moreover, the result in test [5], in test [6], in test [7] and in test [8] was inactive.

For `CCOc1ccccc1N1CCN(CCCNC(=O)/C(=C/C=C/c2cc3cc(Cl)c(Cl)cc3[nH]2)OC)CC1`, the figures for the growth inhibition in test [1] and in test [4] were 93% (active) and 98% (active), respectively. The inhibition in test [2] was 45%; in test [3] it was -4%. For the same compound, the result in test [5], in test [6], in test [7] and in test [8] was inactive.

Take `O=[N+]([O-])c1ccc2nc(Nc3cccc(C(F)(F)F)c3)c(Nc3cccc(C(F)(F)F)c3)nc2c1`: the growth inhibition in test [1] was 99% (active); in test [4], 101% (active). Besides, the inhibition is -2% in test [2] and -4% in test [3]. The outcome in test [5], in test [6], in test [7] and in test [8] was inactive.

In the case of `CS(=O)(=O)c1ccc(-c2cncc(Nc3cccc([N+](=O)[O-])c3)c2)cc1`, the growth inhibition in test [1] was 70% (active); in test [4], 97% (active). Moreover, the inhibition is 6% in test [2] and -1% in test [3]. For the same compound, the result in test [5], in test [6], in test [7] and in test [8] was inactive.

As for `COc1ccc(Nc2nccc(-c3c(-c4cccc(NC(=O)c5c(F)cccc5F)c4)nn4ccccc34)n2)cc1Cl`, the growth inhibition is 71% (active) in test [1] and 95% (active) in test [4]. Further, the results for the inhibition in test [2] and in test [3] were 61% (active) and -1%, respectively. Further, the outcome in test [5], in test [6], in test [7] and in test [8] was inactive.

Turning to `CCC(C)NC(=O)CN1CN(c2ccccc2)C2(CCN(C(=O)c3ccc(C(C)(C)C)cc3)CC2)C1=O` (stereo not given), the growth inhibition in test [1] was 100% (active); in test [4], 101% (active). In addition, the inhibition in test [2] is -6%; in test [3], -4%. The result in test [5], in test [6], in test [7] and in test [8] was inactive.

As to `O=C(NC1CCN(CCN2CCC(c3c[nH]c4ccccc34)CC2)CC1)c1ccc(-c2ccc(C(F)(F)F)cc2)cc1`, the growth inhibition was 100% (active) in test [1] and 99% (active) in test [4]. The values for the inhibition in test [2] and in test [3] were 100% (active) and 4%, respectively. For the same compound, the outcome in test [5], in test [6], in test [7] and in test [8] was inactive.

Take `COc1ccc(S(=O)(=O)NC2CCN(c3ccc(C(F)(F)F)cc3NC(=O)OCC(C)C)CC2)cc1`: the growth inhibition is 13% in test [1] and 85% (active) in test [4]. Moreover, the inhibition in test [2] was 19%; in test [3] it was 3%. Moreover, the result in test [5], in test [6], in test [7] and in test [8] was inactive.

As to `CCN(CCNc1nc(NCCc2cnc[nH]2)nc(N(CCC#N)Cc2ccccc2)n1)c1cccc(C)c1`, the growth inhibition is 92% (active) in test [1] and 101% (active) in test [4]. Also, the figures for the inhibition in test [2] and in test [3] were 13% and -3%, respectively. Further, the outcome in test [5], in test [6], in test [7] and in test [8] was inactive.

In the case of `CC(C)C[C@@H](/C=N/N1CCOC1=O)NC(=O)[C@H](CC(C)C)NC(=O)c1ccc(OCCN2CCOCC2)cc1`, the growth inhibition in test [1] is 87% (active); in test [4], 92% (active). Also, the values for the inhibition in test [2] and in test [3] were 5% and 6%, respectively. Besides, the result in test [5], in test [6], in test [7] and in test [8] was inactive.

As to `CN(C)C(=NCCCCCCN=C(/N=C(/N)Nc1ccc(Cl)cc1)N(C)C)/N=C(/N)Nc1ccc(Cl)cc1`, the values for the growth inhibition in test [1] and in test [4] were 98% (active) and 97% (active), respectively. Besides, the results for the inhibition in test [2] and in test [3] were 11% and 4%, respectively. Moreover, the outcome in test [5], in test [6], in test [7] and in test [8] was inactive.

Regarding `CCOc1ccc(C(=O)Nc2cc(Br)c3c(c2)CNCC3)cc1Cl`, the growth inhibition in test [1] was 8%; in test [4], 92% (active). The inhibition in test [2] was 13%; in test [3] it was 5%. Further, the result in test [5], in test [6], in test [7] and in test [8] was inactive.

Consider `CC(C)(Oc1ccc(Cl)cc1)C(=O)NCCC1CCN(CCCCCNC(=O)/C=C/c2ccc(Cl)c(Cl)c2)CC1`, for which the results for the growth inhibition in test [1] and in test [4] were 37% and 87% (active), respectively. The figures for the inhibition in test [2] and in test [3] were 73% (active) and -1%, respectively. The outcome in test [5], in test [6], in test [7] and in test [8] was inactive.

Consider `Cc1cnc(NCCc2ccc(F)cc2)nc1NCCC(=O)Nc1ccccc1`, for which the figures for the growth inhibition in test [1] and in test [4] were 17% and 89% (active), respectively. For the same compound, the inhibition in test [2] is 3%; in test [3], 6%. In addition, the result in test [5], in test [6], in test [7] and in test [8] was inactive.

`CNCCNCc1cccc(-c2ccc(-c3nc4c(C)cccc4[nH]3)cc2)c1`: the growth inhibition in test [1] is 21%; in test [4], 98% (active). Besides, the inhibition in test [2] is 17%; in test [3] it was -1%. In addition, the result in test [5], in test [6], in test [7] and in test [8] was inactive.

Consider `COc1cc(CCNc2nc(NCc3cccc4ccccc34)nc(N3CCC(N)CC3)n2)ccc1O`, for which the growth inhibition was 59% (active) in test [1] and 100% (active) in test [4]. For the same compound, the inhibition was 16% in test [2] and 5% in test [3]. Moreover, the result in test [5], in test [6], in test [7] and in test [8] was inactive.

Take `CCCN(CCC)C(=O)c1cc(C(=O)N[C@@H](Cc2ccccc2)[C@H](O)CNCc2cccc(OC)c2)cc(N2CCCCS2(=O)=O)c1`: the growth inhibition in test [1] was 99% (active); in test [4], 97% (active). In addition, the inhibition in test [2] was -1%; in test [3] it was 4%. Besides, the outcome in test [5], in test [6], in test [7] and in test [8] was inactive.
